# Test results published in PubChem BioAssay AID540333 (Southern Research Specialized Biocontainment Screening …, 2011).
# In all, about 10,000 compounds went through this assay and about 320 (3.2%) were called active. The full list was thinned out, with actives kept by preference. A number with no mark means an inactive call. No stated cut-off is given here; in the data, active means CPE inhibition mostly above about 9.1% (no sharp cut-off); inactive means mostly below about 7.2%.
# Experiment: antivirals protecting cells from dengue CPE – CPE readout, HTS (AID 540333)
# Details: Dengue virus CPE inhibition in host cells, at 20 µM; hits give high values
row,SMILES,CPE inhibition
1,CC(C)(C)[C@H]1C=C(C(=O)NCc2ccccc2)O[C@@H](OCCCCO)C1,0.655%
2,Cc1c(-c2ccc(Br)cc2)nc2ccccn12,1.3%
3,COC(=O)C1=NN(c2cccc(C)c2)C2C(=O)N(c3ccccc3OC)C(=O)C12 (stereo not drawn),0.91%
4,O=C(C[n+]1cc(-c2ccc(Cl)c(Cl)c2)n2c1CCC2)N1c2ccccc2Sc2ccccc21,15.1% (active)
5,CC(=O)c1ccc(N(C(=O)Cn2nnc(-c3ccccc3)n2)C(C(=O)NC2CCCCC2)c2ccccn2)cc1 (stereo not drawn),4.29%
6,CCOC(=O)c1cc(-c2ccccc2)sc1NC(=O)C(C)Sc1nnc(N)s1 (stereo not drawn),19% (active)
7,COc1ccc(NC(=O)c2cc3c(s2)CCC(C)C3)cc1S(=O)(=O)N1CCOCC1 (stereo not drawn),16.7% (active)
8,C=C(C)C1CC=C(C)/C(=N/NC(=O)c2cccc([N+](=O)[O-])c2)C1 (stereo not drawn),inactive
9,CN(/N=C/c1cc([N+](=O)[O-])ccc1O)c1ccccc1,1.04%
10,C[C@@]12C(=O)Nc3ccc(F)cc3C(=O)N1[C@H]1c3cc(Br)ccc3OC[C@@H]1[C@@H]2c1ccccc1,6.78%
11,O=C(Nc1nnc(-c2ccc(Cl)cc2)o1)C1=COCCO1,0.23%
12,Cc1ccc(CC2SC(=Nc3ccccc3)N(c3ccccc3)C2=O)cc1 (stereo not drawn),4.75%
13,Cc1nn(-c2ccccc2)c(Cl)c1/C=N/NC(=O)c1cccnc1,4.37%
14,CCC(=O)c1ccc(-c2ccccc2)cc1,inactive
15,Oc1c(C=C2N=c3ccccc3=N2)sc(=S)n1C1CCCC1,0.885%
16,CCOc1ccc(/C(O)=C2/C(=O)C(=O)N(CC3CCCO3)C2c2cccs2)cc1 (stereo not drawn),0.87%
17,O=C1C(Cc2ccc(Br)cc2)SC(=Nc2ccccc2)N1c1ccccc1 (stereo not drawn),12.3% (active)
18,CCn1cc([N+](=O)[O-])c(C(=O)Nc2ccn(C34CC5CC(CC(C5)C3)C4)n2)n1,0.05%
19,O=C1CN(C(=O)COC(=O)/C=C/c2ccc(OC(F)F)cc2)c2ccccc2N1,inactive
20,O=C(/C=C/c1ccc(-c2ccccc2[N+](=O)[O-])o1)c1ccccc1,3.25%

row,SMILES,CPE inhibition
1,COc1ccccc1[C@@H]1C(c2cccc(Cl)c2)=NN(c2ccccc2)[C@H]1C(=O)N1CCOC1=O,19.3% (active)
2,Cc1cccc([C@@H]2[C@@H]3C(=O)N(Cc4ccccc4)C(=O)[C@@H]3[C@]3(CC(C)C)C(=O)N(c4cccc(Br)c4)C(=O)N23)c1,1.25%
3,O=C(NC(=S)NC1CCSC1=O)c1cccs1 (stereo not drawn),12.2% (active)
4,Cc1ccc(-c2cc3nc(-c4ccc(Br)cc4)cc(N)n3n2)cc1,8.6%
5,O=C(O)CCN1CC2([N+](=O)[O-])C=CC(=O)C([N+](=O)[O-])(C1)C2CC(=O)c1ccccc1 (stereo not drawn),0.01%
6,CCOC(=O)c1c(C)[nH]c(C2=NNC(=Nc3ccc(OCC)cc3)SC2)c1C,13.2% (active)
7,CCOc1cc(/C=N/NC(=O)CSc2nncn2C)ccc1OC(=O)c1ccc(Cl)cc1,1.75%
8,Cc1csc(NC(=O)[C@@H](NC(=O)c2ccccc2)C(C)C)n1,0.86%
9,Cc1cc(C)cc(NC(=O)CSc2nc3c(oc4ccccc43)c(=O)n2-c2ccccc2)c1,0.68%
10,COc1cc(NC(=O)COC(=O)/C=C/c2ccc(Cl)cc2Cl)cc(OC)c1,8.61%
11,O=C(Nc1nc2ccccc2s1)c1ccc(N2CCCCC2)c([N+](=O)[O-])c1,2.82%
12,COc1ccccc1-c1coc2cc(OCC(=O)OCc3ccccc3)ccc2c1=O,inactive
13,Cc1cc(C)cc(NC(=O)C(c2ccccc2)N2CCCC2)c1 (stereo not drawn),0.92%
14,COc1ccccc1OCCn1cc(/C=C(\C#N)C(=O)NCc2cccs2)c2ccccc21,2.51%
15,O=[N+]([O-])c1cc2oc3c(c2c(C=NCc2ccncc2)c1O)CCCC3,1.15%
16,O=S(=O)(c1ccc(-c2csc(Nc3ccc(F)cc3)n2)cc1)N1CCCC1,2.46%
17,O=C(CCN1C(=O)c2ccccc2C1=O)C1=NN[C@@H]2C(=O)N(c3cccc(F)c3)C(=O)[C@H]12,1.32%
18,COc1ccc(Nc2nc(-c3cccc([N+](=O)[O-])c3)nc3ccccc23)c(OC)c1,0.465%
19,COc1ccc(C(=O)N[C@H](C(=O)OCC(=O)NC(=O)c2cccn2C)C(C)C)cc1,inactive
20,CC(C)(C)c1ccc(S(=O)(=O)N2CCCCC2)cc1,9.75% (active)

row,SMILES,CPE inhibition
1,O=C(COC(=O)CC1c2ccccc2CCN1S(=O)(=O)c1ccccc1)Nc1ccccc1 (stereo not drawn),0.325%
2,Cc1cc(C)cc(N(C(=O)Cn2nnc(-c3ccccc3)n2)C(C(=O)NC2CCCCC2)c2ccccn2)c1 (stereo not drawn),2.08%
3,CC1CCCN(S(=O)(=O)c2ccc(Br)s2)C1 (stereo not drawn),0.775%
4,CCOc1ccccc1N(CC(=O)Nc1ccc(S(=O)(=O)N2CCOCC2)cc1)S(=O)(=O)c1ccc(Cl)cc1,0.98%
5,O=C(CCc1ccc(Oc2cc([N+](=O)[O-])cc([N+](=O)[O-])c2)cc1)N1CCCCCC1,12.4% (active)
6,CCOC(=O)C(=CNc1ccc(NC2=NCC(C)S2)cc1)C(=O)OCC (stereo not drawn),10.9% (active)
7,COc1ccc(/C=C(\C#N)C(=O)OCC(=O)Nc2c(C)cccc2C)cc1,inactive
8,COC(=O)CCC(=O)NC(=S)Nc1ccc(S(=O)(=O)Nc2cc(OC)nc(OC)n2)cc1,1.88%
9,O=C1C=C(c2ccccc2)C[C@@H](c2ccc3c(c2)OCO3)C1,0.36%
10,Cc1ccc(CNC(=O)c2cc(-c3ccccc3)nn2CC2CC(c3cccnc3)=NO2)cc1 (stereo not drawn),inactive
11,O=C(CNC(c1ccccc1)c1ccccc1)Nc1ccccc1-c1ccccc1,25.7% (active)
12,CCCCC(=O)Nc1cccc(NC(=S)NC(=O)Cc2ccccc2)c1,0.515%
13,CC(C)(C)c1nnc(N/N=C/c2ccc(Br)cc2)n(N)c1=O,27.6% (active)
14,O=C(N/N=C/c1cccc(O)c1)c1ccc(COc2ccccc2Br)cc1,3.17%
15,CCOC(=O)C(C)(C)N(Cc1cccc(C)c1)S(=O)(=O)c1ccc(Cl)c([N+](=O)[O-])c1,7.24%
16,Cc1cc(C)cc(NC(=O)C(OC(=O)c2ccc([N+](=O)[O-])o2)c2ccccc2)c1 (stereo not drawn),0.445%
17,COc1ccc([C@H]2CC(=O)C=C(c3cc(C(F)(F)F)cc(C(F)(F)F)c3)C2)cc1,inactive
18,COc1ccc([C@@H]2C(C#N)=C(N)S[C@@H](c3ccccc3)[C@@H]2[N+](=O)[O-])cc1,0.405%
